Source: PubChem
The list is not random: actives were taken first. Their share in the collection is about 8.9%.
KB-V1 MDR tox = qHTS assay for MDR1-selective chemotherapeutics: Primary screen using the drug-selected MDR subline cells KB-V1; AID 1347076, 2019; Potency, µM (doses to about 46.1 µM), hits mostly cytotoxic; KB-V1 MDR cells viability, CellTiter-Glo, 72 h; 3.4% of 400,000 active; note: potency is the fitted concentration of half-maximal effect; % is set by controls: 0 for no effect and ±100 for the full control effect; nearly all actives have a fitted effect of over 60% in size
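KB-V1 cells (P-gp-expressing MDR subline of KB-3-1) in phenol-red-free DMEM with 10% FBS were exposed to library compounds over a concentration series for 72 h at 37 degrees C. Viability read by CellTiter-Glo luminescence; concentration-effect curves fitted after normalization.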
DRD3 agonist = qHTS of D3 Dopamine Receptor Agonist: qHTS | D(3) dopamine receptor (Homo sapiens), P35462 | D3R DiscoveRx beta-arrestin cells, luminescence, 90 min | max activation, % | 0.58% of 410,000 active | AID 652048, 2013; in the data active = max activation above about 30%; note: 0% is about no effect
Target sequence (P35462 whole entry, looked up): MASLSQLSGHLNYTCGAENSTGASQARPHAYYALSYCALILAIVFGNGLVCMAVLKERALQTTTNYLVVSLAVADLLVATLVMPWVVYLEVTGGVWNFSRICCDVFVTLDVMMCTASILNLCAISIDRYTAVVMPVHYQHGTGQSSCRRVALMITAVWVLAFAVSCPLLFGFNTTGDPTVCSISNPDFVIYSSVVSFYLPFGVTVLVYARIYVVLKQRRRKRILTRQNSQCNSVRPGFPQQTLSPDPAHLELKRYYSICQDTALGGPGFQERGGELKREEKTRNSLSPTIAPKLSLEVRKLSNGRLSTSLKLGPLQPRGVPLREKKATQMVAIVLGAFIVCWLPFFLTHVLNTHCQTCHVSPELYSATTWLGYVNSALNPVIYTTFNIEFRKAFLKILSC
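Agonist-mode cell screen: cells plated at 1500/well and incubated overnight at 37 °C, then exposed to library compounds for 90 min at 37 °C. Detection reagent was added for 30–60 min at room temperature, and luminescence was read.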
DRD3 antagonist = qHTS of D3 Dopamine Receptor Antagonist: qHTS; D(3) dopamine receptor (Homo sapiens), P35462; 2.5% of 360,000 active; max response, negative = inhibition, %; AID 652054, 2013; D3R cells, DiscoveRx beta-arrestin luminescence, antagonist mode; active compounds read low; in the data active = max response below about -50%; inconclusive = no clear call, values can overlap the other calls; note: % is set by controls: 0 for no effect and ±100 for the full control effect
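Cells expressing the human receptor were seeded at 1500 cells/well, incubated overnight at 37 degrees C in 5% CO2, then exposed to library compounds with dopamine controls for 90 minutes at 37 degrees C before luminescent detection.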
SW480 rereplic = A quantitative high throughput screen for small molecules that induce DNA re-replication in SW480 colon adenocarcinoma cells | SW480 DNA re-replication, Hoechst DNA content imaging, 48 h | Potency, µM (doses to about 46.1 µM), for the others: at the top dose re-replication activation, hits mostly activators | 1.8% of 340,000 active; note: potency is the fitted concentration of half-maximal effect; % of control where 0% means no effect; nearly all actives have a fitted effect of over 55% in size
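Compounds, transferred as 23 nL by pin tool, were incubated with cells for 48 hr; DNA content per nucleus was then quantified by Hoechst staining and fluorescence plate imaging.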
KB-3-1 cytotox = qHTS assay for MDR1-selective chemotherapeutics: Primary screen using the parental adenocarcinoma cell KB-3-1; KB-3-1 viability, CellTiter-Glo ATP luminescence, 72 h; Potency, µM (doses to about 46.1 µM), usual class: cytotoxic; 1.4% of 400,000 active; AID 1347075, 2019; note: potency is the fitted concentration of half-maximal effect; % is set by controls: 0 for no effect and ±100 for the full control effect; nearly all actives have a fitted effect of over 60% in size
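Parental KB-3-1 viability, qHTS format: 72 h compound exposure, 37 °C; CellTiter-Glo; media-only wells and DMSO plates as controls; concentration-effect fits on corrected data.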
MCF10A rereplic = A quantitative high throughput screen for small molecules that induce DNA re-replication in MCF 10a normal breast cells; MCF 10A DNA re-replication, Hoechst nuclear intensity, 48 h; Potency, µM (highest dose often 46.1 µM), for the others: at the top dose activity, positive = re-replication, actives largely listed as activators; 2.9% of 350,000 active; note: potency is the fitted concentration of half-maximal effect; % of control where 0% means no effect; nearly all actives have a fitted effect of over 50% in size
Numbers without * were called inactive; [ ] = dose if it differs, or a comment. Unless noted, calls come from the whole dose curve; as a rule, active = well fitted curve in the direction sought with a large enough effect; inconclusive = small, poorly fitted or top-dose-only effect, or another doubt; inactive = no such curve, though single readings can be large; an effect the other way counts as inactive or inconclusive.

Cc1ccc2sc(-c3ccc(NC(=O)c4cc(-n5cnnc5)ccc4Cl)cc3)nc2c1 was read as KB-V1 MDR tox inactive, DRD3 agonist 17.2, DRD3 antagonist 47.7, SW480 rereplic 14.6µM*, KB-3-1 cytotox inconclusive and MCF10A rereplic 2.59µM*.
Screening CCC(C(=O)NCCc1ccccc1OC)n1nc(C)c2c(C)n(-c3ccccc3)nc2c1=O (stereo not drawn) returned KB-V1 MDR tox inactive, DRD3 agonist -3.6, DRD3 antagonist -3.6, SW480 rereplic -6.9%, KB-3-1 cytotox inactive and MCF10A rereplic 11.9%.
`CSc1ccc(CN2CCN(Cc3ccc([N+](=O)[O-])cc3)CC2)cc1` gave KB-V1 MDR tox 2.06µM*, DRD3 agonist -4.5, DRD3 antagonist inconclusive, SW480 rereplic 6.5%, KB-3-1 cytotox inconclusive and MCF10A rereplic 14.6µM*.
Screening O=C(N/N=C\c1cn(-c2ccccc2)nc1-c1ccccc1)c1ccc(Br)o1 returned KB-V1 MDR tox inconclusive, DRD3 agonist 1.3, DRD3 antagonist 61.4, SW480 rereplic inconclusive, KB-3-1 cytotox inconclusive and MCF10A rereplic inconclusive.
CCCCNc1c(-c2cccc(SC(C)CC)c2)nc2ccc(Cl)cn12 (stereo not drawn) was read as KB-V1 MDR tox inconclusive, DRD3 agonist 2.7, DRD3 antagonist 62.0, SW480 rereplic -5.9%, KB-3-1 cytotox inconclusive and MCF10A rereplic inconclusive.
Screening CC(NS(=O)(=O)c1ccc(Cl)c(Cl)c1)C(=O)Nc1cccnc1 (stereo not drawn) returned KB-V1 MDR tox inactive, DRD3 agonist -5.3, DRD3 antagonist -56.6*, SW480 rereplic -6.1%, KB-3-1 cytotox inactive and MCF10A rereplic -0.4%.
For O=[N+]([O-])c1cc(CN2CCCC2)c2cccnc2c1O the results were KB-V1 MDR tox 5.8µM*, DRD3 agonist 1.0, DRD3 antagonist 14.7, SW480 rereplic -3.0%, KB-3-1 cytotox inconclusive and MCF10A rereplic 22.1%.
COc1ccc(NC(=O)CSc2nnc(-c3ccncc3)n2-c2ccccc2)cc1 was read as KB-V1 MDR tox inactive, DRD3 agonist -9.0 and KB-3-1 cytotox inactive.
For CCOC(=O)c1nc(C)nc(Sc2n[nH]c(-c3cc(C(F)(F)F)cc(C(F)(F)F)c3)n2)c1C the results were KB-V1 MDR tox inactive, DRD3 agonist 14.6, DRD3 antagonist 16.6, SW480 rereplic -19.5%, KB-3-1 cytotox inactive and MCF10A rereplic 16.4µM*.
For COc1cc(OC)c2c(-c3cccc(-c4ccc(C(C)=O)cc4)c3)cc(=O)oc2c1 the results were KB-V1 MDR tox inactive, DRD3 agonist -25.0, DRD3 antagonist inconclusive, SW480 rereplic 4.11µM*, KB-3-1 cytotox inactive and MCF10A rereplic 0.651µM*.
`CC(C)N(Cc1ccccc1)c1ncnc2c1nnn2C` gave KB-V1 MDR tox inactive, DRD3 agonist -8.7 and KB-3-1 cytotox inactive.
Cc1oc2ncn(C)c(=O)c2c1C(=O)NCCCN1CCCCC1C (stereo not drawn) was read as KB-V1 MDR tox inconclusive, DRD3 agonist -2.7 and KB-3-1 cytotox inactive.
COCCCNC(=O)c1cccn2c(=O)c3cc4ccccc4cc3nc12 was read as KB-V1 MDR tox 4.11µM*, DRD3 agonist 8.6, DRD3 antagonist 38.1, SW480 rereplic inconclusive, KB-3-1 cytotox inactive and MCF10A rereplic 13µM*.
COc1cc2c(c(OC)c1OC)-c1c(cc3c(c1OC)OCO3)C1OC2[C@@H](C)[C@H]1C (stereo partly drawn) was read as KB-V1 MDR tox inactive, DRD3 agonist 16.0, DRD3 antagonist 14.4, SW480 rereplic -4.2%, KB-3-1 cytotox inactive and MCF10A rereplic inconclusive.
